# According to PubChem BioAssay AID1490 (National Center for Advancing Translational Sciences (NCATS), 2009):
# Screen size: about 310,000 compounds; about 11,000 (3.5%) were called active. Not shown: some 4% with an inconclusive outcome. Many of the other results were omitted from the sample, so actives are more common in it than they were. Values without a mark were called inactive. Calls follow the shape of the dose curve; as a rule, active = well fitted inhibition curve with a large enough effect; inconclusive = small, poorly fitted or top-dose-only effect, or another doubt; inactive = no such curve, though single readings can be large or run the other way.
# Biological target: 4'-phosphopantetheinyl transferase ffp (Bacillus subtilis) (UniProt Q9F4F7)
# Assay: qHTS Assay for Inhibitors of Bacillus subtilis Sfp phosphopantetheinyl transferase (PPTase);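 also: the enzyme is Sfp with the accession as filed and its product quenches rhodamine fluorescence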;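 as to largest response in the series, negative = inhibition: 0% = enzyme reaction without inhibitor and -100% = no enzyme wells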
# Conditions: Biochemical Sfp PPTase activity
# Summary of the method: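 Sfp 15 nM + cpd, 15 min RT; start w/ rhodamine-CoA 5 uM, BHQ-2-YbbR 12.5 uM (final); 50 mM Hepes pH 7.6, 10 mM MgCl2, 0.01% NP-40, 0.01% BSA; read 525/598 nm at 0 and 30 min.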
# Potency is read from the fitted curve at half-maximal effect.
SMILES,"largest response in the series, negative = inhibition [%]",Potency
O=C(Nc1ccccc1)/C(=C\c1ccco1)NC(=O)c1ccco1,,44.7 µM (active)
CCn1c(COc2ccccc2)nnc1SCC(=O)NCc1ccco1,21.1,
COc1ccc2[nH]c(C(=O)N3CCN(C)CC3)c(C)c2c1,10.8,
CCc1cccc(NC(=O)CCCN2C(=O)C(c3ccccc3)Oc3cccnc32)c1 (configuration not stated),11.6,
CN(C)c1nc(=Nc2cccc(Cl)c2)ss1,,10 µM (active)
C=C(C)CNC(=S)N/N=C/c1ccccc1OCC(=O)O,,12.6 µM (active)
C=C1C(=O)C23C(O)C1CCC2[C@]12COC3(O)C(O)C1C(C)(C)CC[C@H]2O (some centres not stated),-81.1,
CNC(=O)C(=O)N/N=C/c1ccccn1,,79.4 µM (active)
CCC(C)NCC(=O)Nc1ccc([N+](=O)[O-])cc1C(=O)Nc1ccccc1F (configuration not stated),8.61,
Cc1cccc([C@@H]2[C@@H]3C(=O)N(Cc4ccccc4)C(=O)[C@@H]3[C@]3(C)C(=O)N(c4ccc(Br)cc4)C(=O)N23)c1,0.791,
Oc1c(Cl)cc(Cl)cc1/C=N/c1ncn[nH]1,-2.74,
COc1cccc(CNS(=O)(=O)c2ccc3c(c2)CC(C)N3C(=O)C2CCC2)c1 (configuration not stated),20.3,
O=c1cc(CO)oc(C(Nc2cccc([N+](=O)[O-])c2)c2ccccn2)c1O (configuration not stated),,20 µM (active)
O=C(O)c1c(NC(=O)N2CCCC2)sc2c1CCCC2,-9.57,
COC(=O)c1cc(NC(=O)c2cccnc2)ccc1N1CCOCC1,9.31,
CC[C@H](C)[C@H](NC(=O)[C@H](Cc1ccc(O)cc1)NC(=O)[C@@H](NC(=O)[C@H](CCCN=C(N)N)NC(=O)[C@@H](N)CC(=O)O)C(C)C)C(=O)N[C@@H](Cc1cnc[nH]1)C(=O)N1CCC[C@H]1C(=O)N[C@@H](Cc1ccccc1)C(=O)O,-1.37,
CCC(CC)c1nnc(NC(=O)c2nn(C)c(=O)c3ccccc23)s1,10.8,
COc1ccccc1-c1nnc(NC(=O)c2cccc(N3C(=O)CCC3=O)c2)o1,2.11,
Cc1ccc2nc(N(CCN(C)C)C(=O)C3=COCCO3)sc2c1,5.53,
Cc1nn2c(=O)cc(COC(=O)c3ccc(NC(=O)C(C)(C)C)cc3)nc2s1,18.9,
O=C1OC2(CCCCC2)CC2=C1C1O[C@](c3ccsc3)(Cc3ccccc31)O2,-2.9,

SMILES,"largest response in the series, negative = inhibition [%]",Potency
O=C(N/N=C/c1cccc(Br)c1)c1ccc(N2CCCC2=O)cc1,2.98,
CCOc1ccc(N(CC(=O)NCC2CCCO2)S(=O)(=O)c2ccc(C)cc2)cc1 (configuration not stated),9.58,
COc1cc(C(=S)NCc2ccccc2)cc(Br)c1O,,8.91 µM (active)
CC(=O)Nc1ccc(S(=O)(=O)Nc2cc(C)cn(Cc3ccc(C)cc3)c2=O)cc1,1.38,
O=C(CCn1nnc2ccccc21)OCC(=O)c1ccc([N+](=O)[O-])cc1,30.5,
O=C(NC1CCCCC1)C1CCC(CNS(=O)(=O)c2ccccc2)CC1 (configuration not stated),-16.9,
c1ccc2cc3c(NCCN4CCOCC4)ccnc3cc2c1,-20.1,
CN(CCO)c1ccc(/C=N/Nc2nncc3ccccc23)cc1,6.72,
CCn1cc(C(=O)NCCCN2CCCCCC2)c(=O)c2cc(S(=O)(=O)N3CCc4ccccc4C3)ccc21,,89.1 µM (active)
O=C(Nc1cccnc1)c1cc(Cl)ccc1Cl,16.1,
N#Cc1cccc(NC(=O)CN2CCCCCC2)c1,7.01,
Cc1nnc(N/N=C/C2CC=CCC2)[nH]c1=O (configuration not stated),,79.4 µM (active)
Cc1ccccc1CN1C[C@@H]2C[C@@H](c3ccc4nsnc4c3)N3CCC[C@@]23C1=O,7.31,
N#C/C(=C/c1ccc(-c2ccccc2[N+](=O)[O-])o1)C(=O)NCCN1CCCCC1,-17.3,
COC(=O)c1ccccc1SC1CC(=O)N(c2cccc(C)c2)C1=O (configuration not stated),-19.3,
COc1ccc(C(=O)CSc2nnc(COc3ccccc3)n2Cc2ccco2)cc1,-23.6,
Cn1nnc(NC(=S)NC(=O)c2ccccc2)n1,,35.5 µM (active)
COc1ccc(C(CCN2CCOCC2)c2c(OC)cc(OC)c3c2OC(=O)CC3c2ccc(OC)cc2)cc1 (configuration not stated),-11.3,
CC1CC(C)CN(CCCNC(=O)Cn2ncc3c([nH]c4ccccc43)c2=O)C1 (configuration not stated),5.5,
O=Cc1c(N2CCN(c3cccc(Cl)c3)CC2)nc2ccccn2c1=O,-4.2,
Cc1ccc(C(CNC(=O)Nc2ccccc2)N2CCN(C)CC2)cc1 (configuration not stated),6.82,

SMILES,"largest response in the series, negative = inhibition [%]",Potency
COc1ccccc1N1CCN(/N=C\C(Br)=C\c2ccccc2)CC1,,31.6 µM (active)
COc1cccc(/C=C2\C=C(c3ccc(C)cc3)OC2=O)c1OC(C)=O,-6.33,
CCOc1ccc(N(CC(=O)Nc2ccccc2F)S(=O)(=O)c2c(C)[nH]c(=O)[nH]c2=O)cc1,9.89,
Cc1ccnc(NC(=O)CCNS(=O)(=O)c2ccc(C)c(C)c2)c1,9.67,
Cc1sc2ncn(CC(=O)NCCCC(=O)N(C)Cc3ccccc3)c(=O)c2c1C,13.5,
Cc1cccc(CNc2cc(-c3ccccc3Cl)ncn2)c1,20.2,
Oc1cc(O)c2c(c1)OC(c1ccc(O)c(O)c1)C(O)C2 (configuration not stated),,44.7 µM (active)
CCOc1cc(N2CCOCC2)c(OCC)cc1NC(=O)COc1cccc2cccnc12,1.6,
Cn1cc(-c2nc3cnc(N4CCNCC4)nc3n(CCC#N)c2=O)c2ccccc21,-19.5,
CCOc1ccc(C(c2c(C)[nH][nH]c2=O)c2c(C)[nH][nH]c2=O)cc1OCC,2.34,
Cc1cccc(N2CCN(S(=O)(=O)c3ccc(-c4cc(C)no4)s3)CC2C)c1 (configuration not stated),13.1,
O=C(Nc1c2c(nn1-c1ccccc1)CS(=O)(=O)C2)C1CCCC1,11.4,
Cc1nnc(SCC(N)=O)n1CC1CCCO1 (configuration not stated),13.7,
COc1ccc(NC(=O)CSc2nc(SC)ns2)c(OC)c1,8.6,
CC(=O)c1c(C)[nH]c(C(=O)Nc2cc(S(=O)(=O)N(C)C)ccc2C)c1C,,79.4 µM (active)
FC(F)(F)c1cccc(Nc2ncnc3ccccc23)c1,5.92,
COC(=O)c1cccc(NS(C)(=O)=O)c1,9.77,
Cc1cccc(Nc2nc(-c3ccccc3)cs2)n1,-27.9,
CCOC(=O)c1c(-c2ccccc2)csc1NC(=S)NC(=O)c1ccccc1,-3.92,
O=[N+]([O-])c1ccc(N2CCSCC2)cc1O,17.8,
